Only a selection was taken, and hits are over-represented in it overall.
ROS inducer: ROS inducers in U2OS cancer cells, primary screen, cell-based, H2DCF-DA fluorescence; U2OS ROS induction; ROS induction (% of piperlongumine), % at 10 µM; hit rate 2% among 46,000; in the data active = ROS induction above about 79%, passing the limit was not always enough; inconclusive = no clear call, values can overlap the other calls
NOMO-1 viab: NOMO-1 AML cell viability reduction, primary screen, STK33 inhibitor project, CellTiter-Glo luminescence. NOMO-1 AML viability, 72 h. inhibition, % (test concentration not listed). hit rate 7.5% among 37,000. AID 2330, 2010; in the data active = inhibition above about 80%; inconclusive = no clear call, values can overlap the other calls
Each line names hits and unclear results; the compound was inactive in the other large screens.

CCC(C)Nc1cc(C)c(C#N)c2nc3ccccc3n12 (stereo not drawn)	none (no result: NOMO-1 viab)
Cn1c(SCC(=O)Nc2ccc(Cl)cc2)nc2sc3c(c2c1=O)CCCC3	none
CCCNC(=O)[C@H]1O[C@@H]1C(=O)N[C@H](C(=O)N1CCC[C@H]1C(=O)OC)C(C)CC (stereo partly drawn)	NOMO-1 viab 141
CNC(=S)N(Cc1ccco1)C1CC(=O)N(c2ccccc2)C1=O (stereo not drawn)	none
COc1ccc(NC(=O)Nc2ccc3c(c2)CC(=O)N([C@@H](C)CO)C[C@H](C)[C@@H](CN(C)S(=O)(=O)c2ccc(F)cc2)O3)cc1	none
C[C@@H]1CN([C@@H](C)CO)C(=O)Cc2cc(NC(=O)C3CC3)ccc2O[C@@H]1CN(C)S(=O)(=O)c1ccc(F)cc1	none
CCN(CC)C(=S)Sc1ncnc2sc3c(c12)CCCC3	ROS inducer 91.9, NOMO-1 viab 125.4
O=C(NCC(O)CO)[C@]1(Cc2ccccc2)N=C(c2ccc(OCCCO)cc2)O[C@@H]1c1ccccc1 (stereo partly drawn)	none (no result: NOMO-1 viab)
COc1ccc(S(=O)(=O)N(C)C[C@@H]2Oc3c(NC(=O)CCCCCC(=O)Nc4ccccc4N)cccc3C(=O)N([C@H](C)CO)C[C@H]2C)cc1	NOMO-1 viab 100
Cc1ccc2c(C)c(C(=O)Nc3sc4c(c3C(=O)NCC3CCCO3)CCC4)oc2c1 (stereo not drawn)	none (no result: ROS inducer)
Cc1ccc(S(=O)(=O)N[C@@H](Cc2ccccc2)C(=O)CCl)cc1	ROS inducer 79, NOMO-1 viab 120
C[C@@H]1CN([C@H](C)CO)C(=O)c2cccc(NC(=O)Nc3ccc4c(c3)OCO4)c2O[C@H]1CN(C)Cc1ccc(C(F)(F)F)cc1	NOMO-1 viab 104
COc1ccc(Cc2nccc3cc(OC)c(OC)cc23)cc1OC	none
C[C@H](CO)N1C[C@H](C)[C@H](CN(C)Cc2ccc(Oc3ccccc3)cc2)Oc2ccc(NC(=O)Cc3ccccc3)cc2CC1=O	NOMO-1 viab 116
Cc1ccc(C(O)(COC(=O)C(C)C)COC(=O)C(C)C)c(O)c1	NOMO-1 viab 117
CC(C)(C)c1ccc(NC(=O)c2ccc(N3C(=O)CSCC3=O)cc2)cc1	ROS inducer 150 (no result: NOMO-1 viab)
O=C(CSc1ncnn1CC(=O)c1ccc(Br)cc1)c1ccc(Br)cc1	none (no result: NOMO-1 viab)
CC(C)=CCc1c(O)cc2oc3c(CC=C(C)C)c(O)c(O)c(CC=C(C)C)c3c(=O)c2c1O	none (no result: NOMO-1 viab)
COc1ccc(OC)c(C(O)CNC(=O)CN)c1 (stereo not drawn)	ROS inducer 122.2
C[C@H]1CN([C@@H](C)CO)C(=O)c2cc(NC(=O)Cc3cn(C)c4ccccc34)ccc2O[C@H]1CN(C)Cc1ccc(Oc2ccccc2)cc1	none
Cc1ccc(S(=O)(=O)Nc2ccc3c(c2)C(=O)N([C@H](C)CO)C[C@H](C)[C@H](CN(C)CC2CC2)OCCCC[C@@H](C)O3)cc1	none
Cc1ccc(S(=O)(=O)Nc2ccc3c(c2)CC(=O)N([C@@H](C)CO)C[C@@H](C)[C@@H](CN(C)CC2CC2)O3)cc1	none
COCCOC(=O)N1C(=O)[C@@]2(c3ccccc31)[C@H](C(N)=O)[C@H]1C(=O)O[C@H](c3ccccc3)[C@H](c3ccccc3)N1[C@@H]2c1ccccc1OCCO	none (no result: NOMO-1 viab)
O=C1O[C@H](c2ccccc2)[C@H](c2ccccc2)N2[C@H]1[C@@H](C(=O)N1CCN(c3ncccn3)CC1)[C@]1(C(=O)Nc3ccc(C#CC4(O)CCCCCC4)cc31)[C@H]2c1ccccc1OCCO	ROS inducer 146.7 (no result: NOMO-1 viab)
C[C@@H]1CCCCO[C@H](CN(C)CC2CCCCC2)[C@@H](C)CN([C@H](C)CO)C(=O)c2cc(NS(=O)(=O)c3ccc(F)cc3)ccc2O1	ROS inducer 98
CCN(CC)c1ncc2c(NCc3ccccc3)nc(SCc3ccccc3)nc2n1	ROS inducer 129
C[C@@H]1CN([C@H](C)CO)C(=O)c2cc(NC(=O)Nc3ccc(C(F)(F)F)cc3)ccc2O[C@@H]1CN(C)C(=O)Nc1ccc(C(F)(F)F)cc1	NOMO-1 viab 94.0
CC(C)(C)c1ccc(NC(=O)c2ccc(C(C)(C)C)s2)cc1	none (no result: NOMO-1 viab)
C[C@@H]1CN([C@@H](C)CO)C(=O)c2cccc(NC(=O)C3CC3)c2O[C@H]1CN(C)C(=O)Nc1ccc2c(c1)OCO2	none
CCOc1ccccc1NC(=O)c1ccccc1N(C)S(=O)(=O)c1ccc(C)cc1	none (no result: ROS inducer)
COc1ccc(-n2c(-c3cccc(OC)c3)csc2=NCc2cccnc2)cc1	ROS inducer 115.9
CC1CCN(S(=O)(=O)c2cccc(C(=O)NC(C)(C)CO)c2)CC1	none
C[C@@H]1CN([C@@H](C)CO)C(=O)c2cc(NC(=O)CCCCCC(=O)Nc3ccccc3N)ccc2O[C@@H]1CN(C)Cc1ccc(-c2ccccc2)cc1	none
O=C(Cn1ccc([N+](=O)[O-])n1)Nc1cc(Cl)cc(Cl)c1	none
O=C(COc1ccc(Cl)cc1Cl)Nc1ccc(O)c(-c2nc3ccccc3s2)c1	NOMO-1 viab 103.1
O=c1n(-c2ccc(F)cc2)nc2n1CCCN2	none (no result: NOMO-1 viab)
